An excerpt weighted towards active compounds, which were near 12% of everything screened.
G9a inh – qHTS Assay for Inhibitors of Histone Lysine Methyltransferase G9a; Potency, µM (highest dose often 102 µM), actives largely listed as inhibitors; Histone-lysine N-methyltransferase EHMT2 (Homo sapiens), Q96KQ7; G9a H3K9 monomethylation, AlphaScreen, 2 h; actives 8.8% (n = 350,000); further: nearly all actives have a fitted effect of over 75% in size
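Quantitative HTS format: methyltransferase activity on a biotin-tagged H3K9 peptide is measured by AlphaScreen, using a rabbit anti-monomethyl-H3K9 antibody with streptavidin donor and anti-IgG acceptor beads. Final levels are 20 nM enzyme, 500 nM peptide, 20 uM SAM; 2 h RT.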
Sfp PPTase inh – qHTS Assay for Inhibitors of Bacillus subtilis Sfp phosphopantetheinyl transferase (PPTase). Biochemical Sfp PPTase activity, qHTS. Potency, µM, hits mostly inhibitors. actives 3.5% (n = 310,000);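 further: the enzyme is Sfp with the accession as filed and its product quenches rhodamine fluorescence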
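Fluorescence-quenching assay with 15 nM Sfp, 5 uM rhodamine-CoA and 12.5 uM BHQ-2-labelled ybbR peptide in pH 7.6 Hepes/MgCl2 buffer. Enzyme was pre-incubated with compound for 15 min at room temperature. Rate was taken from the 30-min fluorescence change (525/598 nm).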
BAZ2B block – qHTS Assay for Inhibitors of BAZ2B; actives 4.4% (n = 360,000); AlphaScreen BAZ2B-H3K14Ac peptide displacement; Bromodomain adjacent to zinc finger domain protein 2B (Homo sapiens), Q9UIF8; Potency, µM (highest dose often 114 µM), actives largely listed as inhibitors; further: nearly all actives have a fitted effect of over 60% in size
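Multi-concentration screen (max 110 uM) measuring displacement of acetylated histone H3 peptide from BAZ2B by AlphaScreen, using 50 nM protein, 50 nM peptide and 10 ug/mL streptavidin donor plus Ni-chelate acceptor beads.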
HP1b binding inh – HTS for Inhibitors of HP1-beta Chromodomain Interactions with Methylated Histone Tails; Chromobox protein homolog 1 (Homo sapiens), P83916; AlphaScreen HP1-beta / biotin-H3K9me3 peptide binding; Potency, µM (series often up to 114 µM), actives largely listed as inhibitors; actives 0.56% (n = 390,000); AID 540317, 2011; further: nearly all actives have a fitted effect of over 70% in size
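Compound inhibition of the preformed complex between 50 nM HP1-beta and 50 nM biotinylated H3K9me3 peptide was read by AlphaScreen. Buffer was PBS pH 7.4 with 0.01% Tween-20. Incubations ran 30 min at room temperature, with 10 ug/mL donor/acceptor beads.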
L3MBTL1 block – qHTS Assay for the Inhibitors of L3MBTL1. Potency, µM (top dose mostly 57.1 µM), most hits filed as inhibitors. AlphaScreen L3MBTL1–H3K9me1 peptide binding. actives 0.66% (n = 230,000). AID 485360, 2010; further: nearly all actives have a fitted effect of over 60% in size
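L3MBTL1 (50 nM) pre-complexed 30 min with biotinylated H3(1-15)K9me1 peptide (75 nM), then compounds added for 30 min at room temperature; AlphaScreen streptavidin donor/nickel chelate acceptor beads (10 ug/mL final) read after 30 min dark incubation.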
JMJD2A Tudor – qHTS Assay for Inhibitors of JMJD2A-Tudor Domain. Lysine-specific demethylase 4A (Homo sapiens), O75164. AlphaScreen JMJD2A-Tudor / H3K4me3 peptide binding. Potency, µM (titrated, usually from 114 µM), usual class: inhibitors. actives 4.4% (n = 390,000); further: nearly all actives have a fitted effect of over 50% in size
Numbers stand for hits; - = inactive; ? = inconclusive; . = no result shown; ! = a repeat was not active; [ ] = another dose, or the depositor's remark. The call rests on the fitted dose curve; in most records, active means well fitted curve in the direction sought with a large enough effect; inconclusive means small, poorly fitted or top-dose-only effect, or another doubt; inactive means no such curve, though single readings can be large; an effect the other way counts as inactive or inconclusive.

SMILES | G9a inh | Sfp PPTase inh | BAZ2B block | HP1b binding inh | L3MBTL1 block | JMJD2A Tudor
CCN(CC)c1nc2ccccc2[nH]1 | - | - | - | - | - | -
O=C(O)c1ccc(N2C(=O)CC(N3CCN(c4ccc(Cl)cc4)CC3)C2=O)cc1 (stereo not given) | 45µM | - | ? | - | - | -
C=CCn1c(O)c(N=NC(=S)Nc2cccc(C)c2)c2ccccc21 | 14µM | - | 3.2µM | ? | ? | 8.9µM
CCc1ccc2[nH]c(=O)c(CN(Cc3ccco3)C(=S)NCC3CCCO3)cc2c1 (stereo not given) | . | - | - | - | - | ?
O=C(O)c1cccc2c1C(=O)c1cccc3snc-2c13 | 56µM | - | - | - | - | -
O=C(COc1ccccc1)NCC(=O)N1CCCC1 | - | - | - | - | . | -
Cc1ccc(-c2nn(-c3ccccc3)cc2CN(Cc2ccccc2)C(=O)c2ccco2)o1 | 31.6µM | 17.8µM | 31.6µM | - | . | 56.2µM
CC12CCC=CC1C(c1ccc(F)c(Br)c1)N(Cc1ccccc1)C2=O (stereo not given) | . | - | . | - | . | -
COc1ccc2[nH]cc(CC(=O)O)c2c1 | - | - | - | - | - | -
COCCCNC(=O)c1c(NC(=O)Cc2coc3c(C)c(C)ccc23)sc2c1CCCC2 | - | . | - | - | . | -
O=C(NCC(c1ccc2c(c1)OCO2)N1CCOCC1)c1ccccc1F (stereo not given) | ? | . | - | - | . | -
CCOc1ccc(NC(=O)c2cnn(-c3ccc(C)c(C)c3)c2C2CCN(C(=O)OC(C)(C)C)CC2)cc1 | - | . | - | - | . | -
CCOc1cc2c3c(c1)C1(Nc4ccccc4S1)C(=O)N3C(C)(C)CC2C (stereo not given) | ? | - | 28µM | ? | . | 35µM
Cc1c(C)c2cc(Cl)c(O)c(CN(C)C)c2oc1=O | -[12.7 µM] | - | - | - | - | 18µM
COc1ccc(NC(=O)c2ccccc2SC)c(OC)c1 | 17.8µM | - | - | - | - | -
COc1ccc(/C=C/C(=O)CC(=O)/C=C/c2cccc(O)c2OC)cc1O | ? | 32µM! | . | . | . | .
COc1ccc(CNC(=O)c2c([S-])n(-c3ccc(C)cc3)c3cccc[n+]23)cc1 | 3.98µM | - | . | - | ? | 3.16µM
CCOCCCN1C(=O)C(O)=C(C(C)=O)C1c1cccs1 (stereo not given) | . | . | . | - | . | 89.1µM
O=C(NNC(=S)NC(=O)c1ccccc1)c1cccnc1 | 22µM | - | - | - | . | -
CC(CCc1ccccc1)NC(=O)CN1CCN(c2ccc(O)cc2)CC1 (stereo not given) | 7.94µM | 10µM | ? | 89.1µM | - | 44.7µM
Cc1oc(-c2ccccc2)cc1C(=O)Nc1ccc2ccccc2c1 | -[0.501 µM] | 89µM | - | - | - | -
Cc1ccccc1Nc1scc(-c2ccc(Cl)cc2)[n+]1-c1ccccc1C | 20µM | - | 7.94µM | ? | ? | ?
COc1ccc(CS(=O)(=O)/C(Cl)=C(/Cl)C(=O)Nc2ccc(OC)nc2)cc1 | 45µM | - | - | - | . | -
CCOC(=O)C1CCCN(S(=O)(=O)c2cc3c4c(c2)CCN4C(=O)CC3)C1 (stereo not given) | ? | . | - | - | - | -
O=S(=O)(c1cc(Cl)ccc1Cl)N1CCNCC1 | - | - | - | - | . | -
SMILES | G9a inh | Sfp PPTase inh | BAZ2B block | HP1b binding inh | L3MBTL1 block | JMJD2A Tudor
COc1ccc(C)cc1NC(=O)N1CCN(c2cc(-c3noc(C)n3)ccc2C)CC1 | - | . | - | - | . | -
COc1ccc(OCC(=O)N(Cc2sccc2C)C2CCS(=O)(=O)C2)cc1 (stereo not given) | 70.8µM! | - | ? | - | . | -
Cc1ccc(-c2onc3ccc(Cl)cc23)cc1 | - | - | - | - | - | -
CCOC(=O)c1ccc(-n2c(CN3CCC(C(N)=O)CC3)nc3ccc([N+](=O)[O-])cc3c2=O)cc1 | ? | 22µM | . | - | - | -
O=C(O)[C@@H](c1ccccc1)N1Cc2ccccc2C1=O | 39.8µM | 28.2µM | 20µM | - | 17.8µM | 25.1µM
CCOC(=O)c1ccc(-n2c(CC)nc3ccccc3c2=O)cc1 | - | - | - | . | - | .
Cc1c(Cl)cccc1NC(=O)Cn1cnc2nc3c(cc2c1=O)CCCC3 | - | . | - | - | . | ?
CCCCCC/C=N/Nc1nnc(Cc2ccc(OC)c(OC)c2)c(=O)[nH]1 | - | - | 7.1µM | - | . | 0.89µM
O=C1/C(=C/c2cccnc2)Oc2cc(OS(=O)(=O)c3ccc(Cl)cc3)ccc21 | - | - | ? | - | . | -
Cn1cccc1-c1cc(C(=O)N/N=C/c2cccc(O)c2)[nH]n1 | 45µM | - | 45µM | ? | . | ?
O=C(Nc1ccc(Br)cc1F)N1CCC2(CC1)Oc1ccccc1C(=O)N2Cc1ccccc1F | - | . | - | - | . | -
O=C(CCN1C(=O)/C(=C/c2cccs2)SC1=S)Nc1ccccn1 | 3.2µM | - | ? | - | . | -
C=Cc1cc2c(s1)c1cnn(Cc3ccccc3F)c(=O)c1n2C | . | . | . | . | . | -
COc1ccc(NC(=O)Cc2nnc(SCC(=O)NC3CCCCC3)n2C)cc1 | - | - | - | - | . | -
CCN(CC)CCC(c1ccc(N(C)C)cc1)c1c(OC)cc(OC)c2ccc(=O)oc12 (stereo not given) | ? | - | 39.8µM | - | . | 44.7µM
C=CCCC(=O)Nc1nc(C)c(-c2csc(Nc3cc(Cl)ccc3OC)n2)s1 | ? | - | ? | - | - | ?
CC1=C(C(=O)Nc2cc(C(=O)N3CCN(c4cccc(C)c4)C(C)C3)ccc2C)SCCO1 (stereo not given) | 35µM | - | ? | - | . | ?
CCCN(CCC)C(=O)CSc1nnc2cc(C)c3ccccc3n12 | ? | . | - | - | . | ?
COc1ccc(CN2CCN(C(=O)c3ccco3)CC2)c(OC)c1OC | . | . | . | ? | . | 25.1µM
OCCNc1nc(Nc2ccc(Br)cc2)nc2ccccc12 | 50.1µM | 39.8µM | - | - | . | -
O=C(NCc1ccco1)c1ccc(-c2ccc(Cl)cc2)o1 | 50µM | - | ? | - | - | -
COc1ccc(CNc2ncnc3cc(OC)c(OC)cc23)cc1 | 39.8µM | - | - | - | - | -[11.4 µM]
CCCN=C(C)C1=C(O)c2ccccc2C1=O | ? | - | - | - | - | -
CC(C)CC(=O)NC(=S)NNC(=O)c1ccc([N+](=O)[O-])cc1 | 20µM | - | - | - | - | ?
C/C(=N\Nc1ccccc1Cl)c1ccc(-n2ccnc2)cc1 | 10µM | - | 50µM | ? | - | 56µM
CCCCn1c(N)c(N(CCOC)C(=O)C2CCCN(C(=O)c3ccc(Cl)cc3)C2)c(=O)[nH]c1=O (stereo not given) | 28.2µM | . | - | - | - | -
CNC(=O)C1CCC(Cn2c(=O)c3sccc3n(CC(=O)Nc3cc(F)ccc3F)c2=O)CC1 (stereo not given) | - | . | - | - | . | -
CN(C)/C=C\C(=C/C(=O)C(F)(F)F)Nc1ccccc1Oc1ccccc1 | - | 45µM | - | - | - | ?
